The record followed here is ChEMBL document CHEMBL3988442, “University of Dundee, Small-Polar-MMV Screening Library” (2021).

For some of these results: Potency and affinity values are given separately.

Common to all, as to design: scale not given: direction of the effect not stated beside the values
Assay [1] deals with Protein translocase subunit SecA (Escherichia coli (strain K12)) (UniProt P10408). As to the kind of experiment: Assay to Identify E. coli SecA ATPase Inhibitors. The conditions noted are these: 30 µM. Type of assay: functional.
Assay [2] concerns the target T1, Ubiquitin-activating enzyme e1, putative (Leishmania donovani (strain BPK282A1)) (UniProt E9BSI1).
T1 sequence (whole entry): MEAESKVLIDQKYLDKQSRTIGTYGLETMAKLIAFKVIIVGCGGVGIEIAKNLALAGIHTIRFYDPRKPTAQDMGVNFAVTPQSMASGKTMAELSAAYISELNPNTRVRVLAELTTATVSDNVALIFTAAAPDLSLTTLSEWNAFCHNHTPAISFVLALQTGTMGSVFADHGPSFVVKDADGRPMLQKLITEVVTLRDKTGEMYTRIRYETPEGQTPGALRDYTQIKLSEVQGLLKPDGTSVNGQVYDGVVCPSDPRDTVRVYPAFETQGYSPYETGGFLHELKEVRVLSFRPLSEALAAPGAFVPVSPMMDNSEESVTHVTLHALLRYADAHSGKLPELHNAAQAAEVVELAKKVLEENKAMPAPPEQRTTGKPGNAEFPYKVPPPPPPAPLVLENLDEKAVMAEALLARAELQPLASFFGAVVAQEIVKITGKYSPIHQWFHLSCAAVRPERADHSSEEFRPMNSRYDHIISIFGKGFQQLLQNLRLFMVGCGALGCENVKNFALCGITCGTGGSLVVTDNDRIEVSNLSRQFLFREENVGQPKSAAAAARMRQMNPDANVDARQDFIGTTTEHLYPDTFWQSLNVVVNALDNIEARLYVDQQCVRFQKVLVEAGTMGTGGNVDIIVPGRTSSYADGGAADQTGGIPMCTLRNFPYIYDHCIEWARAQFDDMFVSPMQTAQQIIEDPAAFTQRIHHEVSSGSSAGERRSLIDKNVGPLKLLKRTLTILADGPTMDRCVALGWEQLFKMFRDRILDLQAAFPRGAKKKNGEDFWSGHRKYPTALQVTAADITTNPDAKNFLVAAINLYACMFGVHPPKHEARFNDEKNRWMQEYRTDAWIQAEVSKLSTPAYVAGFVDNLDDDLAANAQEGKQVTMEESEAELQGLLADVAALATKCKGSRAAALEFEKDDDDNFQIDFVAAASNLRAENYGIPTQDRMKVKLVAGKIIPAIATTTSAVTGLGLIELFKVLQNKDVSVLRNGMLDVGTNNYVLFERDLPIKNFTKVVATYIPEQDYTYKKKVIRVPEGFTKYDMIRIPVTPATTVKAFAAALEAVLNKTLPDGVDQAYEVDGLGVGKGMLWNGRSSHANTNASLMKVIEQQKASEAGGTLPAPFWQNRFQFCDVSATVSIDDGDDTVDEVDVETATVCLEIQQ
Nature of the assay: Leishmania donovani Ubiquitin Activating Enzyme (LdE1). In kind it is functional. The conditions noted are these: 30 µM.

Assay [3] concerns the target Sialic acid-binding Ig-like lectin 9 (Homo sapiens) (UniProt Q9Y336). As to the kind of experiment: Hs-Siglec9 ALPHAscreen SOP 20170721. The conditions noted are these: 10 µM.
The subject of assay [4] is Trypanosoma cruzi. Nature of the assay: Trypanosoma cruzi phosphomannomutase and mannose-1-phosphate guanylyltransferase assay. Type of assay: functional. Conditions: 10 µM.
The target of assay [5] is T2, Arginase-2, mitochondrial (Homo sapiens) (UniProt P78540).
T2 sequence (whole entry): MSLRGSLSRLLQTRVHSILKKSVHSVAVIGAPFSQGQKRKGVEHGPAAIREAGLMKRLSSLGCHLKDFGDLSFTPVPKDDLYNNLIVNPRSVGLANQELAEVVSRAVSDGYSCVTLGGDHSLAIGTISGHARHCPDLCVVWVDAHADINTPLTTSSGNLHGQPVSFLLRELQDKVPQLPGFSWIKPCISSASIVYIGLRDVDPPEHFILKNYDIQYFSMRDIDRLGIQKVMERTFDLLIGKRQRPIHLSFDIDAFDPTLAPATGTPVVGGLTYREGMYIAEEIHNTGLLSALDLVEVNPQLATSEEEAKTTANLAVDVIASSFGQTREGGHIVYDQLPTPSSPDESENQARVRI
As to the kind of experiment: in vitro enzyme assay to detect the production of urea directly proportional to the activity of Arginase II. Further: in the data most compounds retested in dose-response had high values. Type of assay: functional. Conditions: 33.3 µM.

Assay [6] deals with T3, Proteasome subunit beta (Trypanosoma cruzi) (UniProt O96673).
T3 sequence (whole entry): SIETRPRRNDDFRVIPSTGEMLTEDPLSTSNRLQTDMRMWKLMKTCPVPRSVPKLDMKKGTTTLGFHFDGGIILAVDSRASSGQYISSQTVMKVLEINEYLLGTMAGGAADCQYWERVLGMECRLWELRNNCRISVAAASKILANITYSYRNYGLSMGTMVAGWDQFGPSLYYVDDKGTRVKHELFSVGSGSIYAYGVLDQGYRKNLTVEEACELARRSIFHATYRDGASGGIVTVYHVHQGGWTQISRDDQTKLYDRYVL
As to the kind of experiment: Trypanosoma cruzi proteasome chymotrypsin-like activity (TcProtChymo) assay. Further: in the data most compounds retested in dose-response had high values. Type of assay: functional. Conditions: 9.37 µM.

For assay [7], the species on record is Homo sapiens. Nature of the assay: To identify inhibition of the IFN signalling (Jak-Stat) pathway via expression of an eGFP reporter gene under the control of an IFN-stimulated response element (ISRE) containing MxA promoter. In kind it is functional. The conditions noted are these: 30 µM.
Assay [8] deals with T4, Tyrosyl-tRNA synthetase, putative (Trypanosoma cruzi (strain CL Brener)) (UniProt Q4DSP6).
T4 sequence (whole entry): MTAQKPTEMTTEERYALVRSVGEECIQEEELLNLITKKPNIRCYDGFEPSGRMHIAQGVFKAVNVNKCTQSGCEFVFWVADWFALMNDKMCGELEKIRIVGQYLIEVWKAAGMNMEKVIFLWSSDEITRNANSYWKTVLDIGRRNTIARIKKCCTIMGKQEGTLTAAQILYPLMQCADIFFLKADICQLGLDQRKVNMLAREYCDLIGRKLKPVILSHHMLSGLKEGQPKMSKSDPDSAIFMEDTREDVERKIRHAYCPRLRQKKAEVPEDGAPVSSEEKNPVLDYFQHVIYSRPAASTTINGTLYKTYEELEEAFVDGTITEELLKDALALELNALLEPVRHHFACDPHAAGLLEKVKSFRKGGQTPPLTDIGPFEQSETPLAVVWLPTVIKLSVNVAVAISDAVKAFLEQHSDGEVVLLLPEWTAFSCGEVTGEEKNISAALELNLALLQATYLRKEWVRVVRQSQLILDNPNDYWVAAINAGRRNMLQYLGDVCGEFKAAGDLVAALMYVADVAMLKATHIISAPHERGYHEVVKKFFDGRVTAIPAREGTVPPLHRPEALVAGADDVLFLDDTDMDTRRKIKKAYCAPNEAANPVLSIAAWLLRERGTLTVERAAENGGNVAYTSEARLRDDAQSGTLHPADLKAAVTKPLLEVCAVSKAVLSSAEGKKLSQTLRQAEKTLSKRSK
As to the kind of experiment: Trypanosoma cruzi tyrosyl tRNA synthetase (TcYRS) _High Tyrosine SOP. Further: in the data most compounds retested in dose-response had high values. Type of assay: functional. Conditions: 30 µM.

The target of assay [9] is T4, Tyrosyl-tRNA synthetase, putative (Trypanosoma cruzi (strain CL Brener)). Nature of the assay: Trypanosoma cruzi tyrosyl tRNA synthetase (TcYRS) SOP. In kind it is functional. Conditions: 30 µM.
The target in assay [10] is Chromo domain-containing protein 1 (Saccharomyces cerevisiae (strain ATCC 204508 / S288c) (Baker's yeast)) (UniProt P32657). As to the kind of experiment: ScCHD-1 Enzyme Inhibition Assay. Further: in the data most compounds retested in dose-response had high values. Type of assay: functional. Conditions: 30 µM.
Chain of Chromo domain-containing protein 1 (Saccharomyces cerevisiae (strain ATCC 204508 / S288c) (Baker's yeast)) (P32657 whole entry, the tested form may be a part): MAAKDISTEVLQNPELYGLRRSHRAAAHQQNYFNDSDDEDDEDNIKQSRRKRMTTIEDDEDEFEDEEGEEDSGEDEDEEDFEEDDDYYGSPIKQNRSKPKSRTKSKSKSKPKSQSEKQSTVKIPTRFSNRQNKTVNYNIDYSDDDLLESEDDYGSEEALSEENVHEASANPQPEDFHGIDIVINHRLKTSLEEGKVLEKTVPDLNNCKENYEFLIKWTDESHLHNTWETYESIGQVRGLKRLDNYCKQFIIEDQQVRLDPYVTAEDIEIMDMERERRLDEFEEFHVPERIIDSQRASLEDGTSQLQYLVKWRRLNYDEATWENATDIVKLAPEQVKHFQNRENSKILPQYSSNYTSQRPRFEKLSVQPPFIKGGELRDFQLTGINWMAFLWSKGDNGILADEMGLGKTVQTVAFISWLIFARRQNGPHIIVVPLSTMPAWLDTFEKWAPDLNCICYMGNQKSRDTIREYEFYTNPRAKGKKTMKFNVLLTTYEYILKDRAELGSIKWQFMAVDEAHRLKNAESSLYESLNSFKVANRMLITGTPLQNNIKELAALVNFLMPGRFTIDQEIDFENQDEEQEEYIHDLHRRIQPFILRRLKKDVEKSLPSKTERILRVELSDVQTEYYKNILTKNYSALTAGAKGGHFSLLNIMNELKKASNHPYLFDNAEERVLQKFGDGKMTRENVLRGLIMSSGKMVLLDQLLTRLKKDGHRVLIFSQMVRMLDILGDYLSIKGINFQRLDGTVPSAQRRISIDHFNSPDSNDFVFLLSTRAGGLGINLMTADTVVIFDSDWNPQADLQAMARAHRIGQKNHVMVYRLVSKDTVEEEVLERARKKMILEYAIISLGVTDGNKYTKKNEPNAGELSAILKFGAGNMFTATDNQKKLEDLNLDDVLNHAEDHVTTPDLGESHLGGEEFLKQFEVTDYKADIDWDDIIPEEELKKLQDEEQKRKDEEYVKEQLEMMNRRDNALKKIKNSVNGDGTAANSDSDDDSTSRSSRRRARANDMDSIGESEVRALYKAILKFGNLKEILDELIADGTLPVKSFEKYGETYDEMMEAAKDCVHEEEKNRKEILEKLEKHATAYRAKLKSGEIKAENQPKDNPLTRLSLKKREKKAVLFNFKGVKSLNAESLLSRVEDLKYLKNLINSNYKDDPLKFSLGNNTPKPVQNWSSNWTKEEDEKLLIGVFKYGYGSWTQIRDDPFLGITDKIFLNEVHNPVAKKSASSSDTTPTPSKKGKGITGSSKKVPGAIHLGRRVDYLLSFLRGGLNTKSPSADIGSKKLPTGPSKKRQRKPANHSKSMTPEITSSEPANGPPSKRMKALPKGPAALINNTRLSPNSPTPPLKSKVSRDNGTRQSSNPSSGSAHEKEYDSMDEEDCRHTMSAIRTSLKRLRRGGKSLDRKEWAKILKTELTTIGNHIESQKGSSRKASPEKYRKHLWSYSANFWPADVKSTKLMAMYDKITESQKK

Chain of Protein translocase subunit SecA (Escherichia coli (strain K12)) (P10408 whole entry): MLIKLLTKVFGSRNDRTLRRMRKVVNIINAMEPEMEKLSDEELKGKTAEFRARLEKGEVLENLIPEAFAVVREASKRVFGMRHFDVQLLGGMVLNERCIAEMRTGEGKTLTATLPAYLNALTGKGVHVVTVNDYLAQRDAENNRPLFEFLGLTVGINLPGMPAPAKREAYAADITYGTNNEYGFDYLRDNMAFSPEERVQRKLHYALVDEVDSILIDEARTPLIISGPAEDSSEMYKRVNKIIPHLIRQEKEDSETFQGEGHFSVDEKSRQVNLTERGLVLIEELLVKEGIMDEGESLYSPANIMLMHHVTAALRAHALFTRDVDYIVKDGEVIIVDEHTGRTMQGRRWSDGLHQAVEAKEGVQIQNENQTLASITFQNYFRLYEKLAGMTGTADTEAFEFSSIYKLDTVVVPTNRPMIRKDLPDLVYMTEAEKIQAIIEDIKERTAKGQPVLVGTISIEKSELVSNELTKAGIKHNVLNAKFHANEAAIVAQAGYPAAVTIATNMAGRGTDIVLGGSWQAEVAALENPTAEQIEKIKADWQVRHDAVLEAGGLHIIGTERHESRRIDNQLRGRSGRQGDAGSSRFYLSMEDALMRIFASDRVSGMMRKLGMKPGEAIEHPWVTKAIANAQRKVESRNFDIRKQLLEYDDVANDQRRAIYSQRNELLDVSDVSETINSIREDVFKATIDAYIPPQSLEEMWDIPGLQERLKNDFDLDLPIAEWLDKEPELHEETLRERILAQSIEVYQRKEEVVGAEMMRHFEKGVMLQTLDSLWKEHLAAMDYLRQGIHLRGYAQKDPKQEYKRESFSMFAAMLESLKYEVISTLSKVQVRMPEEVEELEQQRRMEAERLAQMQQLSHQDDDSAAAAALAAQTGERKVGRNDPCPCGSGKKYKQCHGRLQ
Chain of Sialic acid-binding Ig-like lectin 9 (Homo sapiens) (Q9Y336 whole entry): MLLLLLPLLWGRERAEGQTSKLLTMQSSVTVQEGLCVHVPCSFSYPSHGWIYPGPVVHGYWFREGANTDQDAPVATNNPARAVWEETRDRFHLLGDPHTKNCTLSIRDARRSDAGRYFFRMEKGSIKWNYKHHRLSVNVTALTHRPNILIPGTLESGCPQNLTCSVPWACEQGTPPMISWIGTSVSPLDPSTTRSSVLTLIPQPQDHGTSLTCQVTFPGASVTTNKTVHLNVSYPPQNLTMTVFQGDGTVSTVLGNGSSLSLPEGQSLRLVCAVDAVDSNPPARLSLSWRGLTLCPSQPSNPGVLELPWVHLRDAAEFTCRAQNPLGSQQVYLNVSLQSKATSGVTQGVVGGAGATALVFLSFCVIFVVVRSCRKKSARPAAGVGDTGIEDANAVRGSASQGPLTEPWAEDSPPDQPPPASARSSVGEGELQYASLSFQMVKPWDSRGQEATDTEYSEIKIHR

As for `Cc1ccc([C@@H]2CN(C(=O)c3ccc[nH]3)C[C@H]2NC(=O)C2CC2)cc1`, the Percent Effect in assay [1] was -2.9%; in assay [2], 5.41%; in [3], 1.4%; in assay [4], -4.56%; in assay [5] it was -3.85%; in assay [6], 17.3%. In addition, the Percent Effect in assay [7] is 30.6%; in assay [8], 2.66%; in assay [9], 7.32%; in assay [10], -6.72%.
On to `Cn1cc(CN2C[C@@H]3COC[C@]3(CNC(=O)c3ccsc3)C2)cn1`, for which the Percent Effect in assay [1] is -3%; in assay [2], -1.3%; in assay [3] it was 16.9%; in assay [4], -3.6%; in assay [5], -5.26%; in [6], 9.27%. Further, the Percent Effect was -6.13% in assay [7], -1.58% in [8], 0% in assay [9] and -2.4% in assay [10].
Take `COCCN(C)C[C@@H]1CCC[C@@H]2CN(c3cc(OC)ncn3)C[C@@H]21`: the Percent Effect in assay [1] was -6.04%; in assay [2] it was 3.9%; in [3], -3.68%; in assay [4] it was -1.27%; in assay [5] it was -5.26%; in assay [6] it was 13.9%. In addition, the Percent Effect in assay [7] was found to be 11.6%; in assay [8] it was 7.89%; in assay [9], 7.69%; in [10], 0.558%.
With `O=C(Cn1cccnc1=O)NCCc1ccc2c(c1)OCCO2`, the Percent Effect in [1] was -2.08%; in assay [2], 16%; in assay [3], -6.16%; in assay [4], -5.22%; in assay [5] it was 1.77%; in [6], 18.9%. For the same molecule, the Percent Effect in [7] is 9.16%; in assay [8], 1.58%; in assay [9], 7.69%; in [10] it was -8.6%.
On to `CCCn1nc2c(cc1=O)CN(CC(=O)Nc1ccncc1)CC2`, for which the Percent Effect in assay [1] is -3.45%; in assay [2], 10.4%; in assay [3], 6.89%; in assay [4], -3.17%; in assay [5] it was 2.25%; in assay [6], 17.2%. For the same molecule, the Percent Effect was 3.95% in assay [7], 3.92% in assay [8], 11.8% in [9] and -14.2% in [10].
With `CC(C)CCCNC(=O)Nc1ccc(F)c(C(N)=O)c1`, the Percent Effect is -0.324% in [1]; 23.4% in assay [2]; 0.112% in [3]; 2.61% in [4]; -6.76% in [5]; 12.3% in [6]. The Percent Effect is 14.9% in assay [7], 6.86% in [8], 30.6% in assay [9] and -10.9% in assay [10].
Regarding `COCC1CN(Cc2ccsc2)Cc2nn(C)cc21` (stereo not given), the Percent Effect was -4.97% in assay [1]; 6.49% in assay [2]; -3.38% in assay [3]; -7.11% in assay [4]; 2.83% in assay [5]; 20.9% in assay [6]. Further, the Percent Effect in assay [7] was determined as 13.5%; in assay [8], 3.68%; in assay [9], 0%; in [10], 2.62%.
